# Compounds without any hit were thinned out: in the full panel of roughly 83,000, 20% have a hit.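 Note: values are percent growth. 100 is the growth of untreated cells, values between 100 and 0 indicate rising inhibition; between -100 and 0 indicates cell death.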 Unmarked numbers belong to inactive results. Activity calls are given as the source filed them.
# System: SW-620 colon
# Experiment: NCI-60 one-dose screen, 48 h (100 = growth as untreated, 0 = no growth, -100 = all killed)
# Conditions: 10 µM unless noted
# Method: Growth inhibition of the SW-620 human tumor cell line is measured as a screen for anti-cancer activity. Cells are grown in 96 well plates and exposed to the test compound for 48 hours. Compounds are tested at a single concentration, which is 10^-5 M for most compounds. The reported endpoint is percent growth (GI% or GIPRCNT), where numbers from 0 - 100% represent growth inhibition, and numbers from -100% - 0 represent cell death. For example, a value of 40 represents 60% growth inhibition. A value of 0 means no net growth occurred over the course of the experiment. A value of -40 indicates 40% of cells at the beginning of the experiment died by the end of the experiment. A value of -100 means all cells are dead at the end of the experiment.
# NCI-60 Human Tumor Cell Lines Screen was performed using the standard one-dose NCI protocol, which is described in more detail at https://dtp.cancer.gov/discovery_development/nci-60/default.htm.
# Compounds with GIPRCNT values below 10 were considered active. Activity score was based on GIPRCNT using the following formula: […]
# Score is 0 for GIPRCNT values of 100 or above, 50 for GIPRCNT values of 0, and 100 for GIPRCNT values of -100.
row,SMILES,growth
1,COc1ccc(C(=O)Nc2ncc(Cc3cccc(Cl)c3)s2)cc1OC,27.4%
2,CCO/C=N/C1=C(C#N)C(c2ccc(OC)cc2)c2sc3c(F)cccc3c2O1 (stereo not given),22.4%
3,O=C(O)CCCN1C(=O)/C(=C/C(Cl)=C/c2ccccc2)SC1=S,7.33% (active)
4,C[C@]12CC[C@@H]3c4ccc(O)c([N+](=O)[O-])c4CC[C@H]3[C@@H]1CCC2=O,100%
5,C/C(=N/O)c1ccc(F)cc1,48.6%
6,COC(=O)c1c2c(c[n+]([O-])c1C)C(=O)C(NCc1ccccc1)=CC2=O,-19% (active)
7,CCN(CC)CCOc1ccc(-c2c(-c3ccccc3)c(=O)oc3ccccc23)cc1,87.3%
8,O=C(CCCCC1CCSS1)Nc1ncnc2n[nH]c(-c3ccc(Oc4ccccc4)cc3)c12 (stereo not given),111%
9,C=C(C)[C@@H]1CC[C@]2(C(=O)OC)CC[C@]3(C)[C@H](CC[C@@H]4[C@@]5(C)C/C(=C/NC(N)=S)C(=O)C(C)(C)[C@@H]5CC[C@]43C)[C@@H]12,87.3%
10,CC(C)N1CN2C(=S)NC3C2N(C1)C(=S)N3C (stereo not given),101%
11,CCC(=C(c1ccc(OCCN2CCCC2)cc1)c1ccc(OCCN2CCCC2)cc1)c1ccc(Cl)cc1,-77.7% (active)
12,CN1CCN(C(=O)OCc2ccc3c(Cl)cc(Cl)c(O)c3n2)CC1,52.4%
13,CCN1CC(=O)N(/N=C2\C(=O)Nc3ccccc32)C1=S,87%
14,CN(CCOc1ccc(C#N)cc1)CCOc1ccc(C#N)cc1,57.8%
15,O=C(Cn1c(-c2ccc([N+](=O)[O-])cc2)nc2ccccc21)NNC(=O)c1cccnc1,103%
16,CS(=O)(=O)C1=CN(CCO)C(=O)N2CCCN=C12,93.4%
17,O=C1N[C@@H]2NC(=[N+]3CCOCC3)N[C@@H]2N1,98.8%
18,S=C(Nc1ccc(-c2nc(N3CCOCC3)c3cccn3n2)cc1)Nc1cccnc1,46.7%
19,Oc1c(Cl)cc(Cl)cc1/C=N/Nc1nnc(N/N=C/c2cc(Cl)cc(Cl)c2O)c2ccccc12,17.2%
20,Cc1ccc(C(C(N)=O)C(C(N)=O)c2ccccc2)cc1 (stereo not given),105%

row,SMILES,growth
1,O=C(Nc1cccnc1Nc1ccc(F)cc1)c1cn(Cc2cccc(Oc3ccccc3)c2)nn1,56.5%
2,c1cnc2[nH]cc(-c3csc(-c4cn(CCCN5CCOCC5)c5ccccc45)n3)c2c1,39.5%
3,CCCc1cc(NC)nc(S(=O)(=O)CC)n1,105%
4,Cc1nc2sc(C(=O)Nc3cccc(Cl)c3C)c(N)c2cc1C(=O)c1ccccc1,27%
5,C=C1C(=O)O[C@H]2[C@H]1CC/C(COC(=O)N[C@H]1C[C@H](O[C@H]3C[C@](O)(C(=O)CO)Cc4c(O)c5c(c(O)c43)C(=O)c3c(OC)cccc3C5=O)O[C@@H](C)[C@H]1O)=C\CC[C@@]1(C)O[C@@H]21,1.42% (active)
6,Nc1ncnc2c1N=C(c1ccc3c(c1)OCO3)CC(c1ccc([N+](=O)[O-])cc1)N2 (stereo not given),81.5%
7,Cn1c(O)c(C=NCCN=Cc2c(O)n(C)c(=O)n(C)c2=O)c(=O)n(C)c1=O,107%
8,CC/C(=C(/c1ccc(Cl)cc1)c1ccc(OCCN2CCCC2)cc1)c1ccc(OC)cc1,60.2%
9,COc1cc(-c2csc(NC(=O)c3cc(-n4cnc(C)c4)cc(C(F)(F)F)c3)n2)cc(OC)c1OC,77.9%
10,CO[C@H]1/C=C(/C)CCC[C@H](C)[C@H](O)[C@@H](C)C(=O)C(C)(C)[C@@H](O)CC(=O)O[C@@H]1/C(C)=C/c1csc(C)n1,33.8%
11,CCCCCCCCCCCCCCCCCCOc1ccccc1CC(=O)OCC[N+]1(C)CCCC1,21.4%
12,CCOC(=O)c1c2c(n3ccc(C)cc13)C(=O)c1ccccc1C2=O,89.2%
13,COc1ccc(/C=C2\COc3ccc(O)cc3C2=O)c(OC)c1OC,38.9%
14,Cc1c(-n2nnc(-c3nc4ccccc4s3)c2N)c(=O)n(-c2ccccc2)n1C,106%
15,Cc1ccc(-c2nc(N3CCNCC3)c3oc(-c4ccccc4)nc3n2)cc1,-55.1% (active)
16,O=S(=O)(NCCNc1cc(-c2c(-c3cccc(O)c3)nc3sccn23)ccn1)c1ccc(C(F)(F)F)cc1,47.3%
17,CCOC(=O)C1=NN(c2ccccc2)C(=O)/C1=C\N1C(=O)CC(=O)NC1=S,93.7%
18,CCOP(=O)(OCC)c1nc(-c2ccccc2)oc1NCc1cccnc1,101%
19,Oc1c(Cl)cc(Cl)c2ccc(Cn3cc(-c4ccc(C(F)(F)F)cc4)nn3)nc12,7.74% (active)
20,CC1=C(CCC(C)N(C)Cc2ccc(OCCCN3CCCC3)cc2)C(C)(C)CCC1 (stereo not given),21.3%

# — PubChem BioAssay (NCI)
